PubChem BioAssay (Tox21)
Records with an inconclusive call do not appear. A call without a number means that no potency is given here. More than one record can exist for a structure, and the calls need not agree. Activity calls are given as the source filed them. The call rests on the fitted dose curve; in most records, active means well fitted cell-killing curve with a large enough effect in the repeat runs; inconclusive means weak or mixed curves, or effect the other way; inactive means flat fitted curve, though single readings scatter.

Test: qHTS RealTime-Glo MT Cell Viability Assay in HEK293 cells - 32 hour (AID 1224868); further: nearly all actives have a fitted effect of over 50% in size; on activity change, negative = cytotoxic: top concentration of the series differs between compounds
Conditions: RealTime-Glo luminescence; series mostly up to 76.8 µM; activity change, negative = cytotoxic: at the top concentration
Description: National Center for Advancing Translational Sciences [NCATS]
NIH Chemical Genomics Center [NCGC]
U.S. Environmental Protection Agency [EPA]
National Institutes of Environmental Health Sciences [NIEHS]
National Toxicology Program [NTP]
U.S. Food and Drug Administration [FDA]
Measure of cell viability is critical in the cell-base assay. Analysis of cell viability is necessary for the characterization of cell responses to cytotoxic drugs and environmental stress. A RealTime-Glo MT Cell Viability Assay to monitor cell viability in real time of continues cell culture during 40 hours of compound treatment was used to screen Tox21 10K library compounds in Hek293 cells. The RealTime-Glo MT Cell Viability Assay is a nonlytic, homogeneous, bioluminescent method to measure cell viability in real time using a simple, plate-based method. The assay involves adding NanoLuc luciferase and a cell-permeant prosubstrate to cells in culture. Viable cells reduce the proprietary prosubstrate to generate a substrate for NanoLuc luciferase. This substrate diffuses from cells into the surrounding culture medium, where it is rapidly used by the NanoLuc Enzyme to produce a luminescent signal. The signal correlates with the number of viable cells, making the assay well suited for cytotoxicity studies.
Tox21 Assay Protocol Summary:
The mixture of Hek293 cell suspension and reagents were dispensed at 600cells/6 ul/well in 1536-well tissue culture treated black solid bottom plates using a Multidrop dispenser. After the assay plates were incubated at a 37 C/5% CO2 incubator for 5 hours, 23 nL of compounds dissolved in DMSO, positive and negative controls was transferred to the assay plate by a pintool work station. The plates were incubated at 37 C for 40 hours. The luminescence intensity were measured at 0h, 8h, 16h, 24h, 32h and 40h time points using ViewLux plate reader during compound treatment.
Potency means the concentration at half of the fitted maximal effect.

SMILES | Potency | activity change, negative = cytotoxic
Cc1cc(Cc2ccc(N)c(C)c2)ccc1N | inactive | –
NS(=O)(=O)c1cc2c(cc1Cl)NC=NS2(=O)=O | inactive | –
OC1CCCC1 | inactive | –
C=C(C)C(=O)OCCCCCCCCCCCC | inactive | –
CC(=O)Nc1ccc(C(=O)O)cc1 | inactive | –
C=C(C)C(=O)OCCCCCC | inactive | –
CC1=C(/C=C/C(C)=C/C=C/C(C)=C/CO)C(C)(C)CCC1 | inactive | –
CC(=O)CCc1ccccc1 | inactive | –
O=S(=O)(O)c1cc(S(=O)(=O)O)c2c(N=Nc3ccccc3)c(O)ccc2c1 | – | -20.2% (inactive)
CCCCC/C=C\C/C=C\CCCCCCCC(=O)OC | inactive | –
Cc1ccc(C)c(C)c1 | inactive | –
O=C1N=C(O)CN1/N=C/c1ccc(-c2ccc([N+](=O)[O-])cc2)o1 | – | -0.459% [at 35.3 µM] (inactive)
NC(=O)/N=N/C(N)=O | inactive | –
COC(=O)c1ccccc1O | inactive | –
C=CC(=O)OCCCCCCCC(C)C | – | 3.83% (inactive)
CC1(C)CC(N=C=O)CC(C)(CN=C=O)C1 (stereo not given) | inactive | –
NC(=O)NNc1ccccc1 | inactive | –
CCc1ccc(O)cc1 | inactive | –
CC1Cc2ccccc2N1NC(=O)c1ccc(Cl)c(S(N)(=O)=O)c1 (stereo not given) | inactive | –
CC1=CC[C@H]2C[C@@H]1C2(C)C | inactive | –

SMILES | Potency | activity change, negative = cytotoxic
OC[C@@H](O)[C@H](O)[C@H](O)[C@@H](O)CO | inactive | –
CC(C)n1c(/C=C/[C@@H](O)C[C@@H](O)CC(=O)O)c(-c2ccc(F)cc2)c2ccccc21 | inactive | –
CC(C)(C)C1CCC(O)CC1 (stereo not given) | inactive | –
C/C=C(C)/C=C/C=C(C)C | – | 18.5% (inactive)
O=C1O[C@H](CO)[C@@H](O)[C@H](O)[C@H]1O | inactive | –
Nc1nc2ncc(CNc3ccc(C(=O)N[C@@H](CCC(=O)O)C(=O)O)cc3)nc2c(=O)[nH]1 | inactive | –
CC#C[C@]1(O)CC[C@H]2[C@@H]3CCC4=CC(=O)CCC4=C3[C@@H](c3ccc(N(C)C)cc3)C[C@@]21C | 49 µM (active) | –
Cc1ccc(C(=O)O)o1 | inactive | –
Oc1ccc2ccccc2c1N=Nc1ccccc1 | – | 18.8% (inactive)
O=S(=O)(Oc1ccc(Cl)cc1Cl)c1ccccc1 | – | -23.6% (inactive)
CC[Si](OC(C)=O)(OC(C)=O)OC(C)=O | inactive | –
CCCCCCC(C)(C)S | inactive | –
CCCCC(CC)COC(C)=O (stereo not given) | inactive | –
C[C@@H]1O[C@@H](OC[C@H]2O[C@@H](Oc3c(-c4ccc(O)c(O)c4)oc4cc(O)cc(O)c4c3=O)[C@H](O)[C@@H](O)[C@@H]2O)[C@H](O)[C@H](O)[C@H]1O | inactive | –
Oc1ccc(OCc2ccccc2)cc1 | 1.07 µM (active) and inactive | –
CC1COc2ccccc2N1C(=O)C(Cl)Cl (stereo not given) | – | -22.9% (inactive)
Cc1cc(NS(=O)(=O)c2ccc(N)cc2)no1 | inactive | –
O=C(c1cc(O)c(O)c(O)c1)c1ccc(O)c(O)c1O | inactive | –
CCc1ccccc1O | – | -5.3% (inactive)
CC(C)(CO)COC(=O)C(C)(C)CO | inactive | –
